Measured values from PubChem BioAssay (NCI).
The panel holds about 79,000 compounds, 15% with a hit somewhere; the sample as a whole holds those more often. Values without a mark were called inactive. Calls of active or inactive are those of the source. No stated cut-off is given here; in the data, active means growth inhibition above about 70%; inactive means the rest.

Legend:
[1] = NCI Yeast Anticancer Drug Screen. Data for the rad50 strain (AID 155);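 further: 0% = growth of vehicle-only cultures of the same strain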; conditions: S. cerevisiae rad50 strain growth inhibition; at 50.0 µM; hits give high values
In short: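 Genetically altered yeast (DNA repair pathway); compound treatment; growth inhibition vs vehicle ctrl.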

[2] = NCI Yeast Anticancer Drug Screen. Data for the mec2-1 strain (AID 157); conditions: S. cerevisiae mec2-1 strain, at 50.0 µM, hits give high values
In short: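 Strain: mec2-1 (DNA repair/cell cycle alteration). Compound exposure, then growth measured; inhibition expressed relative to vehicle.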

[3] = NCI Yeast Anticancer Drug Screen. Data for the sgs1 mgt1 strain (AID 161);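 further: 0% = growth of cultures given vehicle only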; conditions: S. cerevisiae sgs1 mgt1 strain, at 50.0 µM, hits give high values
In short: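 Inhibition of yeast growth, normalised to vehicle-treated controls, is reported for a strain bearing genetic alterations in DNA damage repair.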

[4] = NCI Yeast Anticancer Drug Screen. Data for the cln2 rad14 strain (AID 165);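 further: 0% = growth equal to vehicle treated cultures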; conditions: S. cerevisiae cln2 rad14 strain, at 50.0 µM, hits give high values
In short: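 Compounds are applied to the cln2 rad14 yeast strain, and growth is then compared with that of vehicle-treated cultures to give inhibition.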

[5] = NCI Yeast Anticancer Drug Screen. Data for the bub3 strain (AID 167); conditions: S. cerevisiae bub3 mutant strain, at 50.0 µM, hits give high values
In short: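 Yeast carrying a defined mutation is treated with each compound, and growth is compared with that of vehicle-exposed cells to give inhibition.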

[6] = NCI Yeast Anticancer Drug Screen. Data for the mlh1 rad18 strain (AID 175); conditions: S. cerevisiae mlh1 rad18 strain growth inhibition; at 50.0 µM; hits give high values
In short: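 Read-out is yeast growth inhibition, calculated against vehicle-only controls. The compound was applied to a strain engineered with DNA damage repair alterations.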

Compound | growth inhibition [1] | growth inhibition [2] | growth inhibition [3] | growth inhibition [4] | growth inhibition [5] | growth inhibition [6]
CCOc1ccc2nc3cc(I)ccc3c(N)c2c1 | 8.15% | -24.2% | 14.6% | -10.3% | -0.05% | 27.1%
O=c1oc2ccccc2c(O)c1C(c1ccc2c(c1)OCO2)N1CCOCC1 (configuration not stated) | 23.2% | 25.2% | 8.5% | 25.7% | 1.8% | 19.1%
COC(=O)c1nnn(-c2ccc(Cl)cc2C)c1N | -17.8% | -1.95% | 16.7% | 29.7% | -15.6% | 21.2%
CNC(=O)N(c1ccccc1)C1CCCCC1 | 15.8% | 13.8% | -2.5% | -65.5% | 9.8% | 1.15%
O=C(C1OC1c1ccccc1)C1OC1c1ccccc1 (configuration not stated) | -6.05% | 10.2% | 9.55% | -12.4% | 62.1% | 37%
Cc1ccc(Cl)c2c1C(=O)c1ccccc1C2=O | 24.2% | 7.65% | 3.3% | 14.8% | 5.6% | 23.9%
O=C1c2ccccc2-c2ccc3c4ccc5c6c(ccc(c7ccc1c2c73)c64)-c1ccccc1C5=O | 25% | -5.4% | 11.1% | -30.4% | 5.75% | 18.4%
Cc1cc(C)c(C2CNCc3cc4c(cc32)CNCC4c2c(C)cc(C)cc2C)c(C)c1 (configuration not stated) | -16.3% | -32.8% | -46% | -44.9% | -62.8% | -131%
CC1=CC(C)(C)NC(=S)N1CCO | 1.95% | -18.6% | 25.3% | 13.4% | 1.15% | 32.3%
CCOC(=O)C1SC(=Nc2ccc(OC)c(OC)c2)N=C1C (configuration not stated) | 17.9% | 4.2% | 50.3% | 4.95% | 29.9% | 1.4%
CC(=O)C(N)C(C)C (configuration not stated) | 5.4% | -3.7% | 19.2% | 7.9% | 1.65% | 7.95%
c1cc2nc(c1)CSCCCCCCCCSC2 | -3.25% | 41% | 17.8% | -10.1% | 55% | 36%
CN(C)c1ccc(S(=O)c2ccc(N(C)C)cc2)cc1 | -30.4% | -27.9% | -44.9% | -4.75% | -48.4% | -35%
Nc1nc(-c2ccc(S(=O)(=O)O)cc2)cc(=O)[nH]1 | -9.6% | -4.5% | -10.7% | 17.2% | -27.4% | 16.5%
OCC(O)COc1ccc(OCc2ccccc2)cc1 (configuration not stated) | 2.65% | -12.1% | -3.4% | -21.5% | -5.05% | -20.3%
CN1CCC2(CC1)C(=O)N(N1CCCCCC1)C(=O)N2c1ccccc1 | 26.2% | 4.85% | -0.95% | 4.5% | 4% | 15.5%
NC(=O)c1ccc(Cl)cc1C(N)=O | -6.55% | 17.9% | 7.1% | -24.1% | -0.05% | -2.25%
CC12CCC(C(Br)C1=O)C2(C)CBr (configuration not stated) | -9.8% | 5.75% | 20.4% | 23.8% | 9% | -0.7%
CCC(=O)OCc1ccc(Cl)cc1 | 23.9% | 11.4% | 7.9% | 8.6% | 12.4% | 4.9%

Compound | growth inhibition [1] | growth inhibition [2] | growth inhibition [3] | growth inhibition [4] | growth inhibition [5] | growth inhibition [6]
CC(=O)/C(C=Nc1c(C)n(C)n(-c2ccccc2)c1=O)=C(/C)O | 24.6% | 29% | 28.1% | 9.65% | 24.9% | 28.5%
O=C1CSC(c2ccc(Cl)c([N+](=O)[O-])c2)N1c1nncs1 (configuration not stated) | 7.9% | 4.6% | 24.2% | 12.7% | 10% | 25.1%
COc1ccc(CC(=O)OCC2CCCO2)cc1OC (configuration not stated) | -8.5% | -1.25% | 9.9% | -20.6% | 5.6% | 4%
O=C(O)c1ccc(N2CCOCC2)cc1 | -20% | -13.5% | -15.4% | -15.6% | -9.3% | 6.6%
OC1(CSc2ccccc2)CCCCC1 | 11.1% | 22.2% | 14.5% | 1% | -10.7% | -33%
COc1ccc(N2C(=O)c3c(c4[nH]c5ccccc5c4c4ccc(C(C)(C)C)cc34)C2=O)cc1 | 5.5% | -1.2% | 22.6% | 19.6% | -10.3% | -2.2%
O=C(O)CCSc1nc2ccccc2s1 | 1.2% | -9.85% | 2.75% | 0.3% | -14.2% | 19.1%
CCc1cccc(C)c1NC(=O)C(=O)Cc1nc2ccccc2s1 | 0.75% | -7.6% | -9.8% | -2.15% | -58% | -6.15%
Cc1cc(S(=O)(=O)Nc2nc(N)nc(N3CCOCC3)n2)c(SCC(=O)O)cc1Cl | 5.75% | 19.4% | 15.2% | 12.9% | 6.25% | 18.2%
CN(C)c1nnnn1-c1ccccc1 | 5.15% | 5.05% | 12.3% | -21.9% | 9.5% | 0.45%
COc1ccc(NC(=O)/C(Cc2cc(=O)oc3cc(O)ccc23)=N\NC(C)(C)C)c(OC)c1 | -4.4% | 2.8% | 9.3% | 4% | -1.8% | 7.3%
CCN(CC)CCNC(=O)c1cn2c(ccc3sc4ccccc4c(=O)c32)n1 | 70.8% (active) | 57.5% | 48.7% | 38.3% | 26.3% | 28.8%
ClC(c1ccccc1)c1cccc2ccccc12 (configuration not stated) | 30.6% | -2.45% | 7.7% | 21.5% | 11.8% | 41.6%
O=C(O)CSCC(=O)c1ccccc1 | -2.1% | -16.4% | -43.2% | -29.1% | -53.4% | -16.6%
Cc1onc(-c2c(F)cccc2Cl)c1C(=O)OCc1c(F)cccc1Cl | 6.8% | -2.15% | 20.9% | 11.5% | 25.1% | 24.5%
COc1ccc2nccc(C(=O)CCC3CCN(C(=O)c4ccc([N+](=O)[O-])cc4)CC3C(CBr)CCBr)c2c1 (configuration not stated) | 16.7% | 6.35% | 26.6% | -1.85% | 6.2% | 34.2%
COC(=O)C(=O)C(C(=O)C(=O)Nc1cccc(OC)c1)c1nc2ccc(Cl)cc2[nH]c1=O (configuration not stated) | 21.1% | -1.2% | -8.25% | -10.2% | -35.1% | -25.6%
COc1ccccc1NC(=O)N1CCN(c2cccc(C)c2)CC1 | 4.5% | -2.3% | 12.6% | -15.7% | 37.4% | -8.4%
